In paper PMC4336329 (PLoS ONE, 2015):
The whole screen tested about 310,000 compounds, of which about 2,200 (0.71%) showed an effect of 50% or more. The effect is printed as a negative number. The full list was thinned out, with strong results kept by preference.

target: human ether-à-go-go-related gene (hERG) potassium channel (human, UniProt Q12809); test: primary screen, population patch clamp on CHO cells stably expressing hERG; higher = less effect of the substance
Sequence (Q12809 whole entry, looked up): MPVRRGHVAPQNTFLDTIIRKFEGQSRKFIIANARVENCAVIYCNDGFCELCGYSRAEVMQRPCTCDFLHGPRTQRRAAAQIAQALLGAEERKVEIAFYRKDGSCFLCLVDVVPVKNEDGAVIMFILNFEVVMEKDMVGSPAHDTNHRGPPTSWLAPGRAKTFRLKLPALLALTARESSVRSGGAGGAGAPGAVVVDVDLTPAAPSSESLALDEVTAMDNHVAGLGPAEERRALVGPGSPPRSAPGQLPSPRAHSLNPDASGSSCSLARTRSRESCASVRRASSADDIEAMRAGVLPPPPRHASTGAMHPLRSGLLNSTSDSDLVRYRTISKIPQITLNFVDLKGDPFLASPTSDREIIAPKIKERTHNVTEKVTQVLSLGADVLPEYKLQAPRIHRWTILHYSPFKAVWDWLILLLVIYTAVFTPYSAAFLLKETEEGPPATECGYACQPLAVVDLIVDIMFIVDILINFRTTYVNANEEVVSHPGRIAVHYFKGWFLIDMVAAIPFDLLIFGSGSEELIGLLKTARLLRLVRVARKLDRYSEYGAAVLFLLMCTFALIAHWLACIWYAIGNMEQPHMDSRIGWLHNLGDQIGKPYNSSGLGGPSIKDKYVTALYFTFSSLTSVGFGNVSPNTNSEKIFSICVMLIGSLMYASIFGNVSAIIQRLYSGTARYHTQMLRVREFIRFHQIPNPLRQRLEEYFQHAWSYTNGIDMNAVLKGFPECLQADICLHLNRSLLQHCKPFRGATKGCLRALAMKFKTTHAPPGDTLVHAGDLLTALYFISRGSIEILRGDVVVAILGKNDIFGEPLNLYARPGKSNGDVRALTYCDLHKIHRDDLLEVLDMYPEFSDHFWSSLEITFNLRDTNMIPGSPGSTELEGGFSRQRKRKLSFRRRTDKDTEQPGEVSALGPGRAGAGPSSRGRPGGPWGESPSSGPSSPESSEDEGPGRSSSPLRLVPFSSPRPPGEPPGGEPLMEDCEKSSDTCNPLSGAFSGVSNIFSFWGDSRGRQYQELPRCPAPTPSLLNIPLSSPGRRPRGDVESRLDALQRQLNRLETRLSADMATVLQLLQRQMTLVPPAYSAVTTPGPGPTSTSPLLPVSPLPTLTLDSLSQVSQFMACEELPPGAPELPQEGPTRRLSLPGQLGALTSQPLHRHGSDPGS

SMILES	hERG current change (%, negative = inhibition) at 1uM [%]
CC(C)S(=O)(=O)N1CCN(c2ccnc3cc(Cl)ccc23)CC1	-55.2
COc1ccc2cc(C(=O)N3CCCCCC3)sc(=O)c2c1OC	1.33
c1cc2c3c(cccc3c1)C(N1CCOCC1)=N2	-0.83
O=C(O)c1ccc(S(=O)(=O)N(CCc2ccccc2)Cc2ccc(Cl)cc2)cc1	11.5
Cc1ccc(C(OCC(O)CN2CCCCC2CO)c2ccccc2)cc1 (stereo not drawn)	-39.7
COc1ccc(CN2CCC(Cc3ccccc3)CC2)cc1OC.O=C(O)C(=O)O	-32.9
CCOC(=O)N1CCN(CC(=O)Nc2ccc(F)cc2)CC1	-73
COc1cc(C2C(C(=O)c3cccs3)=C(O)C(=O)N2c2cc(C)on2)ccc1O (stereo not drawn)	2.84
COc1ccc(CCNC(=O)c2cc(C)oc2C)cc1	10.3
O=C(CN1CCN(C/C=C/c2ccccc2)CC1)Nc1ccccc1C(=O)NC1CC1	-88.8
CC/C(=C\c1oc2cc3ccccc3cc2[n+]1CC)Nc1ccccc1.[I-]	-83.7
OCCC1CN(Cc2cccc(-n3cccn3)c2)CCN1Cc1ccccc1 (stereo not drawn)	-13.4
Cc1cc(=O)oc2cc(OC(C)C(=O)NC3CCN(Cc4ccccc4)CC3)ccc12 (stereo not drawn)	-52.6
CCN1CCN(C(=O)/C=C/c2ccc(OC)c(OC)c2)CC1	14.8
CCCCOc1ccc(C(O)(CCC)CCN2CCOCC2)cc1 (stereo not drawn)	-11
CN1CCN(S(=O)(=O)c2ccc(N3CCN(C(c4ccccc4)c4ccccc4)CC3)nc2)CC1	18.9
CCOC(=O)C1(CCOC)CCN(Cc2cccc(OCc3ccccc3)c2)CC1	3.99
CC(=O)c1cccc(CN2CCC(n3nccc3NC(=O)c3ccc4c(c3)OCO4)CC2)c1	6.25
O=C(CCN1CCN(C/C=C/c2ccccc2)CC1)Nc1ccccc1F.O=C(O)C(=O)O	-81.2
COC(=O)C1=C(N)Oc2cc(C)[nH]c(=O)c2C1c1ccccc1OC (stereo not drawn)	9.49
CCC(C)(C(=O)NC1CCCCC1)N(C)C(=O)c1ccccn1 (stereo not drawn)	4.4

SMILES	hERG current change (%, negative = inhibition) at 1uM [%]
CCC(C)NCCCOc1ccc([N+](=O)[O-])cc1.O=C(O)C(=O)O (stereo not drawn)	-73.7
CCOC(=O)CSc1nnc(CSc2nc3ccccc3s2)n1C	6.96
COc1ccc(-c2cc(-c3cccs3)c(C#N)c(SCC(=O)NCc3ccccc3OC)n2)cc1	-3.19
C=CCOc1ccccc1CN1CCSCC1	-1.02
Br.N=C1c2ccccc2CN1c1ccc(N2CCOCC2)c(S(=O)(=O)Nc2ccc(Cl)cc2)c1	-89.2
Cc1ccc(NS(=O)(=O)c2ccccc2Cl)c2c1CC(C)(C)O2	6.77
COc1ccc(S(=O)(=O)NCCC(C)C)cc1C	4.62
CCS(=O)(=O)NCCCc1ccccc1	-5.33
CCOC(=O)N1CCN(CC(=O)Nc2ccc(F)c(F)c2)CC1	8.59
COc1ccc(-c2[nH]n(-c3ccc([N+](=O)[O-])cc3)c(=O)c2C=NCCN2CCNCC2)cc1	2.86
O=C(c1cccc(Cl)c1)N1CCC(c2nc3ccccc3[nH]2)CC1	-0.145
CCOC(=O)C1(CCOc2ccccc2)CCN(Cc2ccc(C#CCCO)cc2)CC1	0.161
CC1CCC(C(C)C)C(OC(=O)Cn2c(-c3ccc(Br)cc3)[n+](C)c3ccccc32)C1.[Cl-] (stereo not drawn)	-60.7
N=c1c(S(=O)(=O)c2ccc(Br)cc2)cc2c(=O)n3ccccc3nc2n1Cc1ccco1	15.4
CCCn1cc(CN2CCC(Cc3cccc(F)c3)(C(=O)OCC)CC2)c(C)n1	-60.3
CCOc1cc(CO)cc(Br)c1OCC(=O)Nc1ccccc1C	6.36
O=C(Cn1cncc1-c1ccc([N+](=O)[O-])cc1)Nc1ccccc1F	-0.387
COc1ccc(C(=O)NC2CCCCC2)cc1OC1CCN(C(C)C)CC1	-30.9
CCCCN(CC)CCNC(=O)c1cc2c(=O)[nH]c3ccccc3c2n1C	11.5
CCc1ccc2[nH]c(=O)c(CN(CCN3CCCC3)C(=O)NC3CCCCC3)cc2c1	-8.52
Cl.O.Oc1ccc2c3c1O[C@H]1c4[nH]c5ccccc5c4C[C@@]4(O)C(C2)N(CC2CC2)CC[C@]314	-16.4

SMILES	hERG current change (%, negative = inhibition) at 1uM [%]
Cc1cc(N2CCC(C(=O)NCC3CC3)CC2)nc(-c2ccccc2)n1	-53
C/C(=N\NC(=O)COc1c(C)cccc1C)c1cccs1	8.57
Cc1cccc(NC(=O)CSc2cccc3cccnc23)c1C	13.9
CCN(CC)CCNC(=O)c1sc2nc(-c3ccccc3)cn2c1C	-31.8
O=C(O)C(=O)O.OC(COC(c1ccc(F)cc1)c1ccc(F)cc1)CN1CCCC1 (stereo not drawn)	-62
CN(C)C1=NC[C@H](Cc2ccccc2)N1CCCC1CCCC1	-56.8
COc1ccc(S(=O)(=O)N2CCC(Nc3ccccc3Cl)CC2)cc1	28.1
COC(=O)COC(=O)c1ccc(O)cc1	-12.9
Cc1ccc2nc(SCC(=O)NCc3ccco3)nc(=O)n2c1	11.3
Nc1ccccc1SCC1CSc2nc3ccccc3c(=O)n21 (stereo not drawn)	-7.26
Cc1ccc(N2CCN(CCCN3C(=O)C4CCCN4C3=O)CC2)cc1.Cl (stereo not drawn)	4.77
CCOc1ccc(-c2nc(CN3CCCCC3CCn3cccn3)c(C)o2)cc1 (stereo not drawn)	-24.9
COc1ccc(CCn2c(=N)c(C(=O)NCCN3CCOCC3)cc3c(=O)n4cccc(C)c4nc32)cc1OC	-44.4
O=S(=O)(c1ccc(NC(=S)NCCc2ccccc2)cc1)N1CCOCC1	3.71
O=C(Nc1cc(Cl)cc(Cl)c1)c1cnn2cccnc12	16.2
OCCC1CN(Cc2ccc(F)cc2)CCN1CCc1ccccc1 (stereo not drawn)	-48
N#Cc1ncc(-c2ccc3c(c2)OCCOCCOCCOCCOCCO3)nc1C#N	-84.8
CCCCNC(=O)C1C2C=CC3(CN(Cc4ccc(C)cc4)C(=O)C13)O2 (stereo not drawn)	13.1
CCOC(=O)Cn1cnc2c(nnn2-c2cccc(OC)c2)c1=O	17
Cl.O=C(CCN1CCOCC1)Nc1ccc(Cl)cc1	8.71
Cc1nc2ccc([N+](=O)[O-])cc2c(=O)n1Cc1ccc(Cl)cc1	10.5

SMILES	hERG current change (%, negative = inhibition) at 1uM [%]
CCOC(=O)c1sc2nc(C)nc(NCc3ccc(Cl)cc3)c2c1C	-89.6
CCOC(=O)N1CCC(N2CCCC(C(=O)c3cc(C)c(OC)c(C)c3)C2)CC1 (stereo not drawn)	-28.1
CC(C)(C)n1ncc2c(=O)n(Cc3cccc(Cl)c3)cnc21	-10.1
O=C(/C=C/c1ccccc1)Nc1cc(S(=O)(=O)N2CCOCC2)ccc1N1CCCC1	15.7
CCN(c1ccccc1)S(=O)(=O)c1ccc2ccccc2c1	14.6
O=C(Cn1cnc2cc([N+](=O)[O-])ccc2c1=O)Nc1ccccc1Cl	6.18
CC(C)C(=O)N1CCN(CCN=CC2=C(O)CC(c3ccco3)CC2=O)CC1 (stereo not drawn)	14
O=C(Nc1ccnn1C1CCN(C/C=C/c2ccccc2)CC1)c1cccc(F)c1	-58.5
CC1CCN(CCCNC(=O)C2CCC(CNS(=O)(=O)c3ccccc3)CC2)CC1 (stereo not drawn)	16.3
Cc1ccc(S(=O)(=O)c2cc3c(=O)n4ccccc4nc3n(Cc3ccco3)c2=N)cc1C	-6.2
CCOc1cccc(CNc2ccc(O)cc2)c1OCc1ccc(Cl)cc1Cl	10.8
Cc1ccc(-c2cc(C(=O)Nc3ccc(S(=O)(=O)Nc4onc(C)c4C)cc3)[nH]n2)c(O)c1	-1.84
Cc1ccc(-c2cn(-c3ccc(OC(F)F)cc3)c3[n+]2CCCCC3)cc1.[Br-]	-13.3
O=[N+]([O-])c1cccc(C(=NCc2ccccc2)NO)c1	15.5
CCOC(=O)Cn1c2c(c(=N)c3c1CCC3)CCCC2.Cl	12.8
CC1N(C(=O)N2CCOCC2)CCN1S(=O)(=O)c1ccc(Cl)cc1 (stereo not drawn)	4
CCCCOC(=O)c1ccc(OC(=O)c2cccnc2)cc1	5.73
NC(=O)c1ncn([C@@H]2O[C@H](CO)[C@@H](O)[C@H]2O)n1	25.8
Cc1ccc(C)c(OCCC(=O)NNC(=O)c2ccccc2)c1	10.8
Cl.ClCCN1C2=NCCCN2c2ccccc21	-1.36
COc1ccccc1S(=O)(=O)CC(O)COc1ccc(F)cc1Cl (stereo not drawn)	12.6
